Among the data in ChEMBL document CHEMBL3988442, “University of Dundee, Small-Polar-MMV Screening Library” (2021) are Percent Effect values, retold here.

The first assay has as its target T1, Aspartate--tRNA(Asp/Asn) ligase (Mycobacterium tuberculosis (strain ATCC 25618 / H37Rv)) (UniProt P9WFW3). Also: in the data most compounds retested in dose-response had high values.
T1 sequence (whole entry): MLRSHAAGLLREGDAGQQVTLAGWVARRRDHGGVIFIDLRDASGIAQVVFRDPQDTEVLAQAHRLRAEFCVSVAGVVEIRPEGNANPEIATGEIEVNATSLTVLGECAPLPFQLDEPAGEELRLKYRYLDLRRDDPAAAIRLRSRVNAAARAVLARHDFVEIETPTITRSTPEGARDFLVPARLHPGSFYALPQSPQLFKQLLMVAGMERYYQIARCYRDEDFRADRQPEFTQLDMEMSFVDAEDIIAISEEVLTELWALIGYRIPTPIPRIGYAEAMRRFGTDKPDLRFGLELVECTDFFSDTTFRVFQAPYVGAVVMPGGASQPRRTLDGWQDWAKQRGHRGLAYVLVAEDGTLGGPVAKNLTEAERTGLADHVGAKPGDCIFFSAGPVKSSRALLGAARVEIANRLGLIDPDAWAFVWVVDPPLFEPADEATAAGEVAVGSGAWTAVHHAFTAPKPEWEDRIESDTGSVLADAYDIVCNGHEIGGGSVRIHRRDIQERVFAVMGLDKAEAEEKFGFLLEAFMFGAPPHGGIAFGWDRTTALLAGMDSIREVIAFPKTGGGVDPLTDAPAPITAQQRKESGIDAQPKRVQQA
Put plainly: Assay for Asp RNA synthetase-1 from Mycobacterium tuberculosis. The following applies: 30 µM. Type of assay: functional. Set-up: scale not given: direction of the effect not stated beside the values.
Turning to `COc1ccc(CN2CCc3nc(C4CCCCN4C)ncc3C2)cc1` (stereo not given), the Percent Effect was found to be 3.22%.

`CNc1cncc(C2CCCN2C(=O)c2ccc3oc(C)cc3c2)n1` (stereo not given): the Percent Effect came to 0.779%.

For `Cn1nc(C2CN(C(=O)c3cscn3)C2)c2nccnc21`, the Percent Effect is 2.04%.

For the compound `Nc1cc2c(nn1)CCN(C(=O)CC1CCCC1)C2`, the Percent Effect was -1.69%.

Consider `Clc1ccccc1C1(c2ccnc(-c3ccncc3)n2)CCNCC1`, for which the Percent Effect was found to be 0.832%.

As for `OCC1CCCCN1c1ccc(-c2nc(-c3ccccc3F)no2)cn1` (stereo not given), the Percent Effect is -6.87%.

For the compound `CC(O)CN1CCN(C(=O)c2cccc(CC#N)c2)CC1` (stereo not given), the Percent Effect worked out at 2.73%.

For the compound `CN(C)CC1CSCCCN1C(=O)c1ccc(C(C)(C)C)cc1` (stereo not given), the Percent Effect is -2.32%.

`Cn1cccc1C(=O)N[C@@H]1CN(CC2CC2)[C@@H]2COC[C@@H]21`: the Percent Effect stood at 1.28%.

Consider `Cc1cnn(CC2CCCN2Cc2ncc(-c3ccccc3)o2)c1` (stereo not given), for which the Percent Effect amounted to 4.6%.

With `CC(=O)NC(C)c1ccc(OCC2CC2)c(F)c1` (stereo not given), the Percent Effect was determined as 0.15%.

Turning to `Cc1cnn(CC(C)NCc2ccc(OCc3ccncc3)cc2)c1` (stereo not given), the Percent Effect was -0.0437%.

On to `CNC(=O)CS(=O)(=O)C1CCN(S(=O)(=O)c2ccccc2Br)CC1`, for which the Percent Effect was -6.53%.

As to `CC(C)c1nn(C)c(Cl)c1CNC1CCOc2ccccc21` (stereo not given), the Percent Effect stood at 1.57%.

As to `CNc1nc(CNC(=O)Nc2cccc(-c3nnco3)c2)cs1`, the Percent Effect is 2.65%.

Take `c1ccc(CC2CCN(Cc3ccnc(-c4cccnc4)n3)CC2)cc1`: the Percent Effect amounted to 0.908%.

For `Cn1cc(C(=O)N[C@@H]2CN(Cc3cccs3)[C@@H]3CCCO[C@@H]32)cn1`, the Percent Effect was found to be 1.75%.

Consider `COCCc1noc(CN2CCCCC2Cn2nc(C)cc2C)n1` (stereo not given), for which the Percent Effect was -0.417%.

`CCc1nc(CN2CCCC(NCc3cnn(C(C)(C)C)c3)C2)no1` (stereo not given): the Percent Effect is -3.23%.

As to `CC(NC(=O)NCc1cccc(N2CCCC2=O)c1)c1ccccc1` (stereo not given), the Percent Effect is -1.99%.

In the case of `CN(C)C(C(=O)N1CCCC1)c1ccccc1F` (stereo not given), the Percent Effect came to 3.9%.

For the compound `O=C([C@@H]1CC[C@@H]2[C@@H](CCN2Cc2ccoc2)O1)N1CCCC1`, the Percent Effect is 0.466%.

Turning to `O=C1CCc2cc(-c3csc(CCN4CCCC4=O)n3)ccc2N1`, the Percent Effect is -0.577%.

On to `COc1cc(C)sc1C(=O)N1CCC(Nc2cccnc2)CC1`, for which the Percent Effect was -3.37%.

On to `CC(=O)N(Cc1ncc(C)o1)C1CCN(Cc2ccncc2Cl)C1` (stereo not given), for which the Percent Effect turned out to be 2.91%.

Take `Cc1csc(CNC(=O)N(C)Cc2cnn(C)c2)n1`: the Percent Effect amounted to 1.54%.

On to `O=C(COc1ccc2c(c1)CCC2)NS(=O)(=O)c1cncc(Br)c1`, for which the Percent Effect worked out at 4.7%.

As to `COc1ccc2c(c1)CC(NC(=O)NCc1cccs1)CO2` (stereo not given), the Percent Effect is -4.82%.

Regarding `Cc1nc(CN2CCCC(N(C)Cc3c(C)noc3C)C2)no1` (stereo not given), the Percent Effect is -5.45%.

Take `Cn1nc(C2CCCN(C(=O)CO)C2)cc1O` (stereo not given): the Percent Effect stood at 3.92%.

In the case of `Cn1cc(CCC(=O)N2CCN(Cc3ccncc3)CC2)cn1`, the Percent Effect was -1.76%.

`Cc1nc(C)n(C2CCCN(C(=O)c3ccc4c(c3)COC4)C2)n1` (stereo not given): the Percent Effect is 0.699%.

As to `CSc1nccn1-c1cccc(C(=O)NCC2CC2)c1`, the Percent Effect was determined as 4.07%.

For `Cc1cn(-c2ccccc2)nc1NS(=O)(=O)c1cccc(C(=O)O)c1`, the Percent Effect is 2.62%.

Consider `Cc1ccoc1C(=O)N1CCOCC2(CCN(c3ncccn3)C2)C1` (stereo not given), for which the Percent Effect turned out to be 5.74%.

Take `COCCCNC(=O)NCc1ccc(C)cc1`: the Percent Effect is -3.8%.

Regarding `O=C(CCNC(=O)C1CCCC1)NCc1ccccc1Cn1cncn1`, the Percent Effect amounted to 2.64%.

Turning to `Cn1ncc2c(NCCC34CCCN3CCC4)nc(C3CCCC3)nc21`, the Percent Effect stood at 8.28%.

On to `O=C1C(NCc2nnc3n2CCCC3)CCCN1c1cccc(F)c1` (stereo not given), for which the Percent Effect turned out to be 0.344%.

`Cc1cc(C)c(OCC(=O)NS(=O)(=O)c2cccnc2)c(C)c1`: the Percent Effect is -4.5%.

The next assay has as its target Shiga toxin 2 (Escherichia coli O157:H7) (UniProt P09385+P09386). As to the kind of experiment: E. coli 0.157:H7 Shiga Toxin SOP - stx2 screening assay. Type of assay: functional. Set-up: scale not given: direction of the effect not stated beside the values. The following applies: 30 µM.
Take `COc1ccc(CN2CCc3nc(C4CCCCN4C)ncc3C2)cc1` (stereo not given): the Percent Effect was -19.9%.

Regarding `CNc1cncc(C2CCCN2C(=O)c2ccc3oc(C)cc3c2)n1` (stereo not given), the Percent Effect was -4.12%.

`Cn1nc(C2CN(C(=O)c3cscn3)C2)c2nccnc21`: the Percent Effect worked out at 8.15%.

In the case of `Nc1cc2c(nn1)CCN(C(=O)CC1CCCC1)C2`, the Percent Effect amounted to 2.23%.

For `Clc1ccccc1C1(c2ccnc(-c3ccncc3)n2)CCNCC1`, the Percent Effect was -43.2%.

As for `OCC1CCCCN1c1ccc(-c2nc(-c3ccccc3F)no2)cn1` (stereo not given), the Percent Effect is -36.1%.

For `CC(O)CN1CCN(C(=O)c2cccc(CC#N)c2)CC1` (stereo not given), the Percent Effect was -54.8%.

For `CN(C)CC1CSCCCN1C(=O)c1ccc(C(C)(C)C)cc1` (stereo not given), the Percent Effect came out at 10.3%.

Consider `Cn1cccc1C(=O)N[C@@H]1CN(CC2CC2)[C@@H]2COC[C@@H]21`, for which the Percent Effect was -3.7%.

Consider `Cc1cnn(CC2CCCN2Cc2ncc(-c3ccccc3)o2)c1` (stereo not given), for which the Percent Effect stood at 25.3%.

Regarding `CC(=O)NC(C)c1ccc(OCC2CC2)c(F)c1` (stereo not given), the Percent Effect was found to be 4.12%.

In the case of `Cc1cnn(CC(C)NCc2ccc(OCc3ccncc3)cc2)c1` (stereo not given), the Percent Effect was -25.9%.

Turning to `CNC(=O)CS(=O)(=O)C1CCN(S(=O)(=O)c2ccccc2Br)CC1`, the Percent Effect was -14%.

`CC(C)c1nn(C)c(Cl)c1CNC1CCOc2ccccc21` (stereo not given): the Percent Effect was found to be 27.5%.

`CNc1nc(CNC(=O)Nc2cccc(-c3nnco3)c2)cs1`: the Percent Effect was -22.3%.

On to `c1ccc(CC2CCN(Cc3ccnc(-c4cccnc4)n3)CC2)cc1`, for which the Percent Effect is -6.53%.

In the case of `Cn1cc(C(=O)N[C@@H]2CN(Cc3cccs3)[C@@H]3CCCO[C@@H]32)cn1`, the Percent Effect was -2.87%.

With `COCCc1noc(CN2CCCCC2Cn2nc(C)cc2C)n1` (stereo not given), the Percent Effect was 1.32%.

For the compound `CCc1nc(CN2CCCC(NCc3cnn(C(C)(C)C)c3)C2)no1` (stereo not given), the Percent Effect was determined as 2.93%.

Consider `CC(NC(=O)NCc1cccc(N2CCCC2=O)c1)c1ccccc1` (stereo not given), for which the Percent Effect is 21.2%.

On to `CN(C)C(C(=O)N1CCCC1)c1ccccc1F` (stereo not given), for which the Percent Effect was -23.9%.

Turning to `O=C([C@@H]1CC[C@@H]2[C@@H](CCN2Cc2ccoc2)O1)N1CCCC1`, the Percent Effect came to 1.2%.

In the case of `O=C1CCc2cc(-c3csc(CCN4CCCC4=O)n3)ccc2N1`, the Percent Effect is -10.4%.

On to `COc1cc(C)sc1C(=O)N1CCC(Nc2cccnc2)CC1`, for which the Percent Effect is -50.2%.

For `CC(=O)N(Cc1ncc(C)o1)C1CCN(Cc2ccncc2Cl)C1` (stereo not given), the Percent Effect was determined as 16%.

In the case of `Cc1csc(CNC(=O)N(C)Cc2cnn(C)c2)n1`, the Percent Effect was -1.35%.

For the compound `O=C(COc1ccc2c(c1)CCC2)NS(=O)(=O)c1cncc(Br)c1`, the Percent Effect worked out at 4.36%.

For the compound `COc1ccc2c(c1)CC(NC(=O)NCc1cccs1)CO2` (stereo not given), the Percent Effect was -8.88%.

In the case of `Cc1nc(CN2CCCC(N(C)Cc3c(C)noc3C)C2)no1` (stereo not given), the Percent Effect was found to be 18.6%.

As for `Cn1nc(C2CCCN(C(=O)CO)C2)cc1O` (stereo not given), the Percent Effect was found to be 10.4%.

Turning to `Cn1cc(CCC(=O)N2CCN(Cc3ccncc3)CC2)cn1`, the Percent Effect amounted to 1.29%.

In the case of `Cc1nc(C)n(C2CCCN(C(=O)c3ccc4c(c3)COC4)C2)n1` (stereo not given), the Percent Effect was -16.5%.

`CSc1nccn1-c1cccc(C(=O)NCC2CC2)c1`: the Percent Effect amounted to 32%.

Consider `Cc1cn(-c2ccccc2)nc1NS(=O)(=O)c1cccc(C(=O)O)c1`, for which the Percent Effect is -5.83%.

For `Cc1ccoc1C(=O)N1CCOCC2(CCN(c3ncccn3)C2)C1` (stereo not given), the Percent Effect stood at 8%.

Turning to `COCCCNC(=O)NCc1ccc(C)cc1`, the Percent Effect is -59.7%.

With `O=C(CCNC(=O)C1CCCC1)NCc1ccccc1Cn1cncn1`, the Percent Effect was found to be 29.7%.

For the compound `Cn1ncc2c(NCCC34CCCN3CCC4)nc(C3CCCC3)nc21`, the Percent Effect was -7.47%.

`O=C1C(NCc2nnc3n2CCCC3)CCCN1c1cccc(F)c1` (stereo not given): the Percent Effect is -64.6%.

In the case of `Cc1cc(C)c(OCC(=O)NS(=O)(=O)c2cccnc2)c(C)c1`, the Percent Effect was -1.8%.
